According to PubChem BioAssay (NCI):
Where “and” joins values, the source holds several entries; their conditions need not be identical. Identical values can stand only once. This is part of a sample that, as a whole, favours compounds with a hit. Of some 83,000 tested, about 20% had one in any assay.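 Activity criterion: percent growth below 10, measured after cells in 96-well plates were exposed to a single compound concentration for 48 hours.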 Calls of active or inactive are those of the source.

How the values were obtained:
Assay in all cases: NCI-60 one-dose screen, 48 h (100 = growth as untreated, 0 = no growth, -100 = all killed)
Conditions in all cases: 10 µM unless noted
NCI-H23 lung = test system: NCI-H23 lung
NCI-H226 lung = test system: NCI-H226 lung
NCI-H322M lung = test system: NCI-H322M lung
HOP-62 NSCLC = test system: HOP-62 NSCLC
NCI-H460 lung = test system: NCI-H460 lung
HOP-92 NSCLC = test system: HOP-92 NSCLC
NCI-H522 lung = test system: NCI-H522 lung
A549/ATCC NSCLC = test system: A549/ATCC NSCLC
786-0 renal = test system: 786-0 renal
COLO 205 colon = test system: COLO 205 colon
DU-145 prostate = test system: DU-145 prostate
K-562 leukemia = test system: K-562 leukemia
MALME-3M melanoma = test system: MALME-3M melanoma
MDA-MB-231 breast = test system: MDA-MB-231 breast
RXF 393 renal = test system: RXF 393 renal
SF-268 CNS = test system: SF-268 CNS
SF-295 CNS = test system: SF-295 CNS
SF-539 CNS = test system: SF-539 CNS
UACC-257 melanoma = test system: UACC-257 melanoma
M14 melanoma = test system: M14 melanoma

Measured: growth

CCOc1ccc(C(=O)Cc2ccccc2)cc1
inactive: NCI-H23 lung 115% and 105% | NCI-H226 lung 99.1% | NCI-H322M lung 114% | HOP-62 NSCLC 97.3% and 121% | NCI-H460 lung 110% and 112% | HOP-92 NSCLC 108% and 102% | NCI-H522 lung 93.8% and 102% | A549/ATCC NSCLC 98.9% and 99.4% | 786-0 renal 93.2% and 103% | COLO 205 colon 120% and 125% | DU-145 prostate 105% and 112% | K-562 leukemia 108% and 103% | MALME-3M melanoma 101% | MDA-MB-231 breast 113% and 102% | RXF 393 renal 117% and 96.4% | SF-268 CNS 110% and 117% | SF-295 CNS 121% and 89.3% | SF-539 CNS 101% and 116% | UACC-257 melanoma 110% and 99.2% | M14 melanoma 114% and 106%

C[C@@H]1O[C@@H](O[C@H]2[C@@H](OC(=O)[C@]34CCC(C)(C)C[C@H]3C3=CC[C@@H]5[C@@]6(C)C[C@H](O)[C@H](O[C@@H]7O[C@H](CO)[C@@H](O)[C@H](O)[C@H]7O)[C@@](C)(CO)[C@@H]6CC[C@@]5(C)[C@]3(C)C[C@H]4O)OC[C@@H](O)[C@@H]2O)[C@H](O)[C@H](O[C@@H]2OC[C@@H](O)[C@H](O[C@@H]3OC[C@](O)(CO)[C@H]3O[C@@H]3OC[C@@H](O)[C@H](O)[C@H]3O)[C@H]2O)[C@H]1O[C@@H]1OC[C@](O)(CO)[C@H]1O
inactive: NCI-H23 lung 48.7% | NCI-H226 lung 99.2% | NCI-H322M lung 56.4% | HOP-62 NSCLC 74% | NCI-H460 lung 110% | HOP-92 NSCLC 103% | NCI-H522 lung 29.8% | A549/ATCC NSCLC 50.2% | 786-0 renal 46.9% | DU-145 prostate 78.5% | K-562 leukemia 58.2% | MALME-3M melanoma 89.9% | MDA-MB-231 breast 74.1% | RXF 393 renal 70.7% | SF-268 CNS 85.7% | SF-295 CNS 62.3% | SF-539 CNS 85.5% | UACC-257 melanoma 56.2% | M14 melanoma 75.9%
active: COLO 205 colon 2.01%

CCCN1C(=O)/C(=c2\sc3n(c2=O)C2C(NN=3)N(CC)C(=O)N2CC)c2ccccc21 (stereo not given)
inactive: NCI-H23 lung 37.8% | NCI-H226 lung 57.1% | NCI-H322M lung 53.1% | HOP-62 NSCLC 45.8% | HOP-92 NSCLC 67.7% | A549/ATCC NSCLC 26.2% | 786-0 renal 36.5% | COLO 205 colon 17.5% | DU-145 prostate 13.6% | MALME-3M melanoma 45.4% | MDA-MB-231 breast 13.9% | RXF 393 renal 17.3% | SF-268 CNS 58.7% | UACC-257 melanoma 24.5% | M14 melanoma 17.5%
active: NCI-H460 lung 5.57% | NCI-H522 lung 1.15% | K-562 leukemia 9.52% | SF-295 CNS 7.46% | SF-539 CNS -17%

[2H]C([2H])([2H])Oc1cccc(/C=C/C(=O)/C=C(/C=C/c2cccc(OC([2H])([2H])[2H])c2OC([2H])([2H])[2H])OB(F)F)c1OC([2H])([2H])[2H]
inactive: NCI-H23 lung 69.9% | NCI-H226 lung 95.4% | NCI-H322M lung 106% | HOP-62 NSCLC 99.5% | NCI-H460 lung 96.9% | HOP-92 NSCLC 102% | NCI-H522 lung 56.9% | A549/ATCC NSCLC 93.4% | 786-0 renal 85.2% | COLO 205 colon 55.2% | DU-145 prostate 88.3% | K-562 leukemia 65.2% | MALME-3M melanoma 75.9% | MDA-MB-231 breast 88% | RXF 393 renal 121% | SF-268 CNS 98% | SF-295 CNS 103% | SF-539 CNS 92.2% | UACC-257 melanoma 64.5% | M14 melanoma 92.8%

C[N+]1=C(/C=C\C=C\c2ccccc2)C(C)(C)c2ccccc21
inactive: NCI-H23 lung 18.7% | NCI-H226 lung 63.8% | NCI-H322M lung 81.2% | HOP-62 NSCLC 52% | NCI-H460 lung 43.4% | A549/ATCC NSCLC 28% | 786-0 renal 33.6% | DU-145 prostate 48.7% | RXF 393 renal 38% | SF-268 CNS 38.5% | SF-295 CNS 72.4% | M14 melanoma 20.5%
active: HOP-92 NSCLC -7.51% | NCI-H522 lung -3.08% | COLO 205 colon -43.4% | K-562 leukemia 4.69% | MALME-3M melanoma -17.8% | MDA-MB-231 breast 9.89% | SF-539 CNS 8.59% | UACC-257 melanoma 8.91%

CC[C@]1(O)CC2CN(CCc3c([nH]c4ccccc34)C(C(=O)OC)(c3cc4c(cc3OC)N(C=O)[C@H]3[C@@](O)(C(=O)OC)[C@H](OC(C)=O)[C@]5(CC)[C@@H]6C[C@@H]6CN6CC[C@]43[C@@H]65)C2)C1 (stereo not given in full)
inactive: NCI-H226 lung 19.3% | NCI-H322M lung 73.9% | HOP-62 NSCLC 22.5% | A549/ATCC NSCLC 17.9% | K-562 leukemia 27.5% | MALME-3M melanoma 34.2% | RXF 393 renal 32.9% | SF-268 CNS 15.3% | UACC-257 melanoma 53.2%
active: NCI-H23 lung 6.32% | NCI-H460 lung 3.37% | HOP-92 NSCLC -0.4% | NCI-H522 lung -21.4% | 786-0 renal 5.62% | COLO 205 colon -87.9% | DU-145 prostate -41.4% | MDA-MB-231 breast -27.5% | SF-295 CNS -4.56% | SF-539 CNS 0.385% | M14 melanoma -31.6%

CCN(CC)CCOc1ccccc1C
inactive: NCI-H23 lung 111% | NCI-H226 lung 116% | NCI-H322M lung 115% | HOP-62 NSCLC 93.8% | NCI-H460 lung 109% | HOP-92 NSCLC 94.6% | NCI-H522 lung 92.6% | A549/ATCC NSCLC 98.6% | 786-0 renal 98.8% | COLO 205 colon 111% | DU-145 prostate 113% | K-562 leukemia 97.5% | MALME-3M melanoma 105% | MDA-MB-231 breast 103% | RXF 393 renal 160% | SF-268 CNS 120% | SF-295 CNS 101% | SF-539 CNS 93.7% | UACC-257 melanoma 106% | M14 melanoma 98.8%
